# In PubChem BioAssay AID504332 (National Center for Advancing Translational Sciences (NCATS), 2011):
# Hit rate of the full screen: of about 350,000 compounds, about 31,000 (8.9%) were called active. Entries that show only a call come without a potency. About 15% were inconclusive and are not listed. The sample holds actives, similar compounds and a random draw of the others, so the mix is not that of the screen. Calls come from the whole dose curve; as a rule, active = well fitted inhibition curve with a large enough effect; inconclusive = small, poorly fitted or top-dose-only effect; inactive = no such curve, though single readings can be large or run the other way.
# Molecular target: Histone-lysine N-methyltransferase EHMT2 (Homo sapiens) (UniProt Q96KQ7)
# Sequence (Q96KQ7 913-1193 limits assumed): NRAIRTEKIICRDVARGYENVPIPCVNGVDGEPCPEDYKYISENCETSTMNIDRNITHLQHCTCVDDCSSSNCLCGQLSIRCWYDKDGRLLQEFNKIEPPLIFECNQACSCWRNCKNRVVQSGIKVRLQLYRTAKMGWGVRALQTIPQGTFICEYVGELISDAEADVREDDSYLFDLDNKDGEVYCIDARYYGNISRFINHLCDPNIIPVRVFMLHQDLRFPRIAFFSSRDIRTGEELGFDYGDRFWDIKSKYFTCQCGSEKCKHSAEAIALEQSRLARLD
# Assay: qHTS Assay for Inhibitors of Histone Lysine Methyltransferase G9a; note: nearly all actives have a fitted effect of over 75% in size
# Conditions: G9a H3K9 monomethylation, AlphaScreen, 2 h; series mostly up to 59 µM
# How it was run: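 Using a bead-based AlphaScreen, monomethylated H3K9 product from 2 h room-temperature reactions (G9a 20 nM, peptide 500 nM, SAM 20 uM) was detected with 0.5 ug/mL rabbit anti-H3K9me1 antibody.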
# Potency is the fitted concentration of half-maximal effect.
Compound,Potency,"activity, negative = inhibition"
COC(=O)c1ccc(C2CC(=O)Nc3cc(OC)c(OC)cc32)cc1 (stereo not given),inactive,
COc1cc(OC)c(N2CC(C(=O)Nc3cc(Cl)ccc3N3CCOCC3)CC2=O)cc1Cl (stereo not given),inactive,
Cc1ccc(C(=O)N/C(=C\c2ccc(F)cc2)C(=O)NCCN2CCOCC2)cc1,inactive,
CC(CCO)Nc1nc2c([nH]1)c(=O)n(C)c(=O)n2C (stereo not given),inactive,
COC(=O)c1cccc(Cn2nnc3sc4c(c3c2=O)CCC(C(C)(C)C)C4)c1 (stereo not given),inactive,
COc1ccc(NC(=O)CCNS(=O)(=O)c2ccc3c(c2)c(=O)n(C)c(=O)n3C)cc1OC,inactive,
COc1ccccc1C(=O)CSc1cccc[n+]1[O-],,-25.8% [at 102 µM] (inactive)
O=c1[nH]c(N2CCOCC2)nc2ccccc12,,15.6% [at 102 µM] (inactive)
COc1ccc2c(c1)c(=O)c(S(=O)(=O)c1ccc(F)cc1)cn2CC(=O)Nc1ccc(C)cc1C,inactive,
CCc1ccccc1NC(=O)c1ccc2nc(CCc3ccccc3)oc2c1,inactive,
O=C(Cc1ccccc1)NNC(=O)C1CCN(c2ncccn2)CC1,inactive,
CCOc1ccc(N(CC)S(=O)(=O)N2CCCC(C(=O)Nc3ccc(C(C)=O)cc3)C2)cc1 (stereo not given),inactive,
CC(c1ccccn1)N(C)C(=O)c1ccc2nc(Cc3cccc(Cl)c3)oc2c1 (stereo not given),inactive,
Cc1ncc(CO)c(/C=N/NC(=O)c2cccc(S(=O)(=O)N3CCCC3)c2)c1O,inactive,
Cc1cccc(NC(=O)C2CCN(S(=O)(=O)c3c(C)noc3/C=C/c3ccco3)CC2)c1,inactive,
COc1ccccc1-c1nc(N2CCN(C)CC2)c2ccccc2n1,,0.0472% [at 0.501 µM] (inactive)
COc1ccc(C(=O)Nc2ccc(-n3nncc3-c3ccccc3)cc2)cc1OC,inactive,
COc1ccc(NC(=O)CSc2nc(C)cs2)cc1,inactive,
N#Cc1c(C(F)(F)F)cc(-c2ccc(Cl)cc2)nc1SCC(=O)O,,-33.3% [at 102 µM] (inactive)
Cc1ccccc1-c1cc(C(=O)NCC2CC2)n(CC2CC(c3cccnc3)=NO2)n1 (stereo not given),,-3.05% [at 0.501 µM] (inactive)

Compound,Potency,"activity, negative = inhibition"
O=[N+]([O-])c1cc([N+](=O)[O-])c2cccnc2c1O,31.6 µM (active),
COc1cc(CCC(=O)N2CCN(c3ccccc3Cl)CC2)cc(OC)c1OC,inactive,
Cc1ccc2c(c1)N(CC(=O)NCC1CCCO1)C(=O)CO2 (stereo not given),inactive,
CCCCN(CC)CCCNC(=O)c1nn(C)c2c1CS(=O)(=O)c1ccccc1-2,inactive,
CCN(C(=O)CSc1ncn[nH]1)c1cccc2ccccc12,22.4 µM (active),
CC(Oc1ccc(F)cc1)C(=O)Nc1cc(S(=O)(=O)N2CCOCC2)ccc1N1CCN(C)CC1 (stereo not given),11.2 µM (active),
O=C(CCCn1c(=O)c2cccn2c2cccnc21)NCc1ccc(F)cc1,inactive,
C=CCNC(=S)NNC(=O)c1ccc(Br)o1,inactive,
COc1ccc(Cl)cc1S(=O)(=O)N1CCC(c2ccncc2)CC1,inactive,
COc1ccc([N+](=O)[O-])cc1C1NN=C(c2cccc3ccccc23)S1 (stereo not given),28.2 µM (active),
O=C(NC(=S)Nc1cccc2c(O)cccc12)c1cccc(Br)c1,50.1 µM (active),
CC(=O)Nc1ccc(S(=O)(=O)Nc2nccc(/C=C/c3ccccc3F)n2)cc1,,-3.27% [at 102 µM] (inactive)
COc1ccc(-c2cn(-c3ccc(C)cc3)c(=O)n2CC(=O)Nc2ccc(OC)c(OC)c2)cc1,inactive,
O=C(CSc1nnc(-c2ccccc2F)o1)Nc1cccc(C(F)(F)F)c1,inactive,
CCN1CCN(c2cc3nc(C)n(Cc4ccccc4)c(=O)c3cc2NC(=O)c2ccccc2F)CC1,35.5 µM (active),
O=C(NCCc1c[nH]c2ccccc12)C(=O)NCC1CCCO1 (stereo not given),inactive,
Cc1ccc(C(=O)NCCNS(=O)(=O)c2ccccc2)cc1,,-7.76% [at 102 µM] (inactive)
Cn1c(=O)[nH]c(=O)c2c1nc(N1CCCCCC1)n2CC(=O)c1ccccc1,inactive,
O=C(NCCCc1ccccc1)c1cc(COc2c(F)cccc2F)on1,inactive,
COc1ccc(/C=C2\SC(=O)N(CCC(=O)NC3CCS(=O)(=O)C3)C2=O)cc1 (stereo not given),inactive,

Compound,Potency,"activity, negative = inhibition"
CCOc1ccc(C(=O)Nc2cc(OC)ccc2OC)cc1,,20% [at 102 µM] (inactive)
CN1C2CCC1CC(NC(=O)c1ccc([N+](=O)[O-])cc1)C2 (stereo not given),inactive,
CC1=C(C(=O)OCC(C)C)C(c2ccc(OCc3ccccc3)cc2)N2C(=O)CCSC2=N1 (stereo not given),inactive,
Cc1cccc(N2C(=O)SC(SC(=Nc3ccccc3)Nc3ccccc3)C2=O)c1 (stereo not given),3.55 µM (active),
S=C(NC1CCCCC1)NN1CCOCC1,50.1 µM (active),
Cn1c(SCC(=O)N/N=C/c2ccc(O)c(O)c2)nc2ccccc21,17.8 µM (active),
Clc1ccc(N/N=C/c2cccs2)nn1,35.5 µM (active),
O=C(COc1ccccc1Cl)Nc1ccc2nc(SCC(=O)N3CCCC3)sc2c1,inactive,
COc1cc(OC)c2c(c1)OC(=O)CC2c1cc(OC)c(OC)c(OC)c1 (stereo not given),inactive,
Cc1ccc(C)c(N2CCN(S(=O)(=O)c3ccc4c(c3)C(C(C)C)C(=O)N4)CC2)c1 (stereo not given),inactive,
CCOc1ccccc1NC(=O)CSc1ncc(S(=O)(=O)c2ccc(C(C)(C)C)cc2)c(=O)[nH]1,inactive,
COc1ccc(/C=N/NC(=O)c2cccc(C(F)(F)F)c2)cc1,inactive,
N#Cc1ccsc1NC(=O)CN1CCCCC1,inactive,
COc1ccccc1NC(=O)c1cc(N2C(=O)C3C4CCC(C4)C3C2=O)ccc1Cl (stereo not given),inactive,
COc1ccc(S(=O)(=O)Nc2ccccc2C(=O)N2CCCC2)cc1C,,8.92% [at 102 µM] (inactive)
O=C(c1cc(COc2ccc(F)cc2F)on1)N1CCOCC1,inactive,
COc1cccc(NC(=O)c2ccc3nc(CCc4ccccc4)oc3c2)c1,inactive,
COC(=O)c1ccc2c(c1)N(CC(=O)Nc1ccc(C)c(C)c1)C(=O)c1ccccc1S2,inactive,
CN(C)c1ccc(C(CC(=O)O)C(=O)O)cc1 (stereo not given),56.2 µM (active),
S=c1nc2ccccc2c2nc(-c3cccnc3)[nH]n12,10 µM (active),
